Results: PubChem BioAssay (EPA / NIEHS)
Results filed as inconclusive are left out. Calls of active or inactive are those of the source. How the source made its calls, unless noted: active means hit-call score of the fitted dose curve at least 0.9, where 1 is the maximum; inactive means score below 0.9.

Experiments:
[1] = read-out: Phosphatase and tensin (PTEN), PTEN (gene 5728); experiment: LTEA_HepaRG_PTEN: Life Technologies and Expression Analysis (LTEA) Assay for Phosphatase and tensin (PTEN) using HepaRG (AID 2283523); details: mRNA level, 48 h; actives raise or lower the signal
How it was run: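 Expression of PTEN is quantified in the human liver line HepaRG following two days of dosing (top concentration 100 uM, half-log dilutions, 0.5% DMSO). Values derive from bidirectional curve fitting relative to DMSO controls.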

[2] = read-out: solute carrier (SLC22A1), SLC22A1 (gene 6580); experiment: LTEA_HepaRG_SLC22A1: Life Technologies and Expression Analysis (LTEA) Assay for solute carrier (SLC22A1) using HepaRG (AID 2283524); details: mRNA level, 48 h; actives raise or lower the signal
How it was run: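 Transcript induction or suppression of SLC22A1 in human HepaRG cultures is scored after 48 h chemical treatment, with DMSO (0.5%) as baseline for bidirectional fitting. Concentrations span eight half-log points topping at 100 uM.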

[3] = read-out: Pyruvate Dehydrogenase Kinase 4 (PDK4), PDK4 (gene 5166); experiment: LTEA_HepaRG_PDK4: Life Technologies and Expression Analysis (LTEA) Assay for Pyruvate Dehydrogenase Kinase 4 (PDK4) using HepaRG (AID 2283525); details: mRNA level, 48 h; actives raise or lower the signal
How it was run: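 Eight-point, half-log concentration series (max 100 uM, 0.5% DMSO) applied to differentiated HepaRG cells for 48 h in duplicate. Endpoint: PDK4 mRNA induction or repression by qRT-PCR against DMSO baseline.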

[4] = read-out: NAD(P)H dehydrogenase [quinone] 1 (NQO1), NQO1 (gene 1728); experiment: LTEA_HepaRG_NQO1: Life Technologies and Expression Analysis (LTEA) Assay for NAD(P)H dehydrogenase [quinone] 1 (NQO1) using HepaRG (AID 2283526); details: mRNA level, 48 h; actives raise or lower the signal
How it was run: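 In this assay, gene expression is read by qRT-PCR after 48 h exposure of HepaRG cells to eight concentrations (max 100 uM, half-log) in 0.5% DMSO. Each chemical runs in duplicate, and activity is scored relative to vehicle.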

[5] = read-out: Nuclear factor erythroid 2-related factor 2 (Homo sapiens) (UniProt Q16236); experiment: LTEA_HepaRG_NFE2L2: Life Technologies and Expression Analysis (LTEA) Assay for Nuclear factor erythroid 2-related factor 2 (NFE2L2) Transcription Factor using HepaRG (AID 2283527); details: mRNA level, 48 h; actives raise or lower the signal;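 further: TaqMan qRT-PCR transcript level normalised to ACTB GAPDH and POLR2A housekeeping genes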
How it was run: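 Human liver HepaRG line treated in duplicate for 48 h with an eight-point series topping at 100 uM. Gene expression of NFE2L2 by qRT-PCR, bidirectionally fitted against the vehicle control.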

[6] = read-out: succinate dehydrogenase complex iron sulfur subunit B (SDHB), SDHB (gene 6390); experiment: LTEA_HepaRG_SDHB: Life Technologies and Expression Analysis (LTEA) Assay for succinate dehydrogenase complex iron sulfur subunit B (SDHB) using HepaRG (AID 2283528); details: mRNA level, 48 h; actives raise or lower the signal
How it was run: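 HepaRG, 48 h exposure, 8-pt half-log series from 100 uM in 0.5% DMSO, duplicates. Readout: SDHB mRNA by Fluidigm qRT-PCR vs housekeeping genes; bidirectional fit relative to DMSO.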

[7] = read-out: Signal transducer and activator of transcription 3 (Homo sapiens) (UniProt P40763); experiment: LTEA_HepaRG_STAT3: Life Technologies and Expression Analysis (LTEA) Assay for Signal transducer and activator of transcription (STAT3) using HepaRG (AID 2283529); details: mRNA level, 48 h; actives raise or lower the signal
How it was run: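 In this transcriptional endpoint, HepaRG cultures receive test chemicals at up to 100 uM for 48 h, tested in duplicate. STAT3 mRNA is normalized to ACTB, GAPDH and POLR2A.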

[8] = read-out: solute carrier (SLCO1B1), SLCO1B1 (gene 10599); experiment: LTEA_HepaRG_SLCO1B1: Life Technologies and Expression Analysis (LTEA) Assay for solute carrier (SLCO1B1) using HepaRG (AID 2283530); details: mRNA level, 48 h; actives raise or lower the signal
How it was run: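 Differentiated human HepaRG cells, plated 48 h, switched to serum-free induction medium and exposed in duplicate for 48 h to 8 half-log concentrations (top 100 uM) in 0.5% DMSO. SLCO1B1 mRNA by TaqMan qRT-PCR, normalized to ACTB/GAPDH/POLR2A.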

[9] = read-out: sulfotransferase 2A1 (SULT2A1), SULT2A1 (gene 6822); experiment: LTEA_HepaRG_SULT2A1: Life Technologies and Expression Analysis (LTEA) Assay for sulfotransferase 2A1 (SULT2A1) using HepaRG (AID 2283531); details: mRNA level, 48 h; actives raise or lower the signal
How it was run: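 Differentiated human HepaRG cells in serum-free induction medium were exposed for 48 h to eight half-log concentrations (top 100 uM, 0.5% DMSO). SULT2A1 mRNA was measured by qRT-PCR, normalized to ACTB, GAPDH and POLR2A, and fitted bidirectionally against DMSO.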

[10] = read-out: Transforming Growth Factor (TGFA), TGFA (gene 7039); experiment: LTEA_HepaRG_TGFA: Life Technologies and Expression Analysis (LTEA) Assay for Transforming Growth Factor (TGFA) using HepaRG (AID 2283532); details: mRNA level, 48 h; actives raise or lower the signal
How it was run: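 Gene expression of TGFA was quantified by qRT-PCR after human HepaRG cells were treated for 48 h with test chemicals (eight concentrations, highest 100 uM, 0.5% DMSO). Activity in either direction was fitted relative to DMSO.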

[11] = read-out: Transforming Growth Factor (TGFB1), TGFB1 (gene 7040); experiment: LTEA_HepaRG_TGFB1: Life Technologies and Expression Analysis (LTEA) Assay for Transforming Growth Factor (TGFB1) Transporter using HepaRG (AID 2283533); details: mRNA level, 48 h; actives raise or lower the signal
How it was run: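 Differentiated human HepaRG cells in serum-free induction medium were exposed in duplicate for 48 h to eight concentrations (top 100 uM, half-log steps, 0.5% DMSO). TGFB1 mRNA was quantified by qRT-PCR, normalized to ACTB, GAPDH, POLR2A, and fitted bidirectionally against DMSO.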

TIMP1, TIMP1 (gene 7076) = experiment: LTEA_HepaRG_TIMP1: Life Technologies and Expression Analysis (LTEA) Assay for TIMP1 using HepaRG (AID 2283534); details: mRNA level, 48 h; actives raise or lower the signal
How it was run: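 Differentiated human HepaRG cells in serum-free induction medium were exposed 48 h to chemicals (8 half-log concentrations, top 100 uM, 0.5% DMSO). TIMP1 mRNA was quantified by TaqMan qRT-PCR, normalized to ACTB/GAPDH/POLR2A; bidirectional fit versus DMSO.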

[12] = read-out: Tumor necrosis factor receptor 1 (TNFRSF1A), TNFRSF1A (gene 7132); experiment: LTEA_HepaRG_TNFRSF1A: Life Technologies and Expression Analysis (LTEA) Assay for Tumor necrosis factor receptor 1 (TNFRSF1A) using HepaRG (AID 2283535); details: mRNA level, 48 h; actives raise or lower the signal
How it was run: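 Differentiated human HepaRG cells were exposed in duplicate for 48 h in serum-free induction medium to eight concentrations (top 100 uM, half-log steps, 0.5% DMSO). TNFRSF1A mRNA was quantified by qRT-PCR, normalized to ACTB, GAPDH and POLR2A, then fitted bidirectionally against DMSO.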

[13] = read-out: Thyroid Hormone Responsive (THRSP), THRSP (gene 7069); experiment: LTEA_HepaRG_THRSP: Life Technologies and Expression Analysis (LTEA) Assay for Thyroid Hormone Responsive (THRSP) using HepaRG (AID 2283536); details: mRNA level, 48 h; actives raise or lower the signal
How it was run: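 Cell model: human HepaRG, approx. 100,000 cells/well, 0.5% DMSO vehicle. Exposure lasts 48 h; phenobarbital 1 mM serves as induction positive control. Gene expression is measured by qRT-PCR against three endogenous control genes.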

[14] = read-out: Cellular tumor antigen p53 (Homo sapiens) (UniProt P04637); experiment: LTEA_HepaRG_TP53: Life Technologies and Expression Analysis (LTEA) Assay for Tumor Protein P53 (TP53) using HepaRG (AID 2283537); details: mRNA level, 48 h; actives raise or lower the signal
How it was run: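 HepaRG, 48 h exposure, top 100 uM, half-log 8-point, 0.5% DMSO vehicle, duplicates. Read: TP53 mRNA by TaqMan qRT-PCR, normalised to ACTB/GAPDH/POLR2A; bidirectional fit vs DMSO.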

[15] = read-out: UDP glucuronosyltransferase (UGT1A1), UGT1A1 (gene 54658); experiment: LTEA_HepaRG_UGT1A1: Life Technologies and Expression Analysis (LTEA) Assay for UDP glucuronosyltransferase (UGT1A1) using HepaRG (AID 2283538); details: mRNA level, 48 h; actives raise or lower the signal
How it was run: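 mRNA induction or loss of UGT1A1, by TaqMan qRT-PCR, in duplicate HepaRG wells after 48 h exposure to half-log dilutions topping at 100 uM; DMSO (0.5%) served as baseline.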

[16] = read-out: UDP glucuronosyltransferase (UGT1A6), UGT1A6 (gene 54578); experiment: LTEA_HepaRG_UGT1A6: Life Technologies and Expression Analysis (LTEA) Assay for UDP glucuronosyltransferase (UGT1A6) using HepaRG (AID 2283539); details: mRNA level, 48 h; actives raise or lower the signal
How it was run: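 Human HepaRG cells were dosed for 48 h in serum-free induction medium with 0.5% DMSO vehicle, eight-point half-log series from 100 uM, in duplicate. UGT1A6 mRNA was measured by qRT-PCR, normalized to ACTB, GAPDH, POLR2A, and fitted bidirectionally against DMSO.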

[17] = read-out: X-box binding protein 1 (XBP1), XBP1 (gene 7494); experiment: LTEA_HepaRG_XBP1: Life Technologies and Expression Analysis (LTEA) Assay for X-box binding protein 1 (XBP1) using HepaRG (AID 2283540); details: mRNA level, 48 h; actives raise or lower the signal
How it was run: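 Differentiated human HepaRG cells in serum-free induction medium were exposed in duplicate for 48 h to eight half-log concentrations up to 100 uM in 0.5% DMSO. XBP1 mRNA was quantified by qRT-PCR, normalised to ACTB, GAPDH and POLR2A, with bidirectional fitting against DMSO.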

[18] = LTEA_HepaRG_LDH_cytotoxicity: Cytotoxicity Assessment in the Life Technologies and Expression Analysis (LTEA) Assay (AID 2283563; active means hit-call score of the fitted dose curve at least 0.9, where 1 is the maximum)
How it was run: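 Differentiated human HepaRG cells, plated 48 h beforehand, were switched to serum-free induction medium and exposed for 48 h to eight half-log concentrations (top 100 uM) in 0.5% DMSO. LDH was measured in spent medium; activity was fitted relative to DMSO vehicle.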

[19] = ATG_XTT_Cytotoxicity: Cytotoxicity Assessment in the Attagene TRANS-FACTORIAL HepG2 Assay (AID 2283584; active means hit-call score of the fitted dose curve at least 0.9, where 1 is the maximum)
How it was run: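 HepG2 human liver cells, transiently transfected with multiple GAL4-UAS reporter units, were dosed and read at 24 h by XTT as cell number. Loss of signal was fitted relative to DMSO negative control baseline.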

Measured: AC50

Chain of Signal transducer and activator of transcription 3 (Homo sapiens) (P40763 whole entry, looked up): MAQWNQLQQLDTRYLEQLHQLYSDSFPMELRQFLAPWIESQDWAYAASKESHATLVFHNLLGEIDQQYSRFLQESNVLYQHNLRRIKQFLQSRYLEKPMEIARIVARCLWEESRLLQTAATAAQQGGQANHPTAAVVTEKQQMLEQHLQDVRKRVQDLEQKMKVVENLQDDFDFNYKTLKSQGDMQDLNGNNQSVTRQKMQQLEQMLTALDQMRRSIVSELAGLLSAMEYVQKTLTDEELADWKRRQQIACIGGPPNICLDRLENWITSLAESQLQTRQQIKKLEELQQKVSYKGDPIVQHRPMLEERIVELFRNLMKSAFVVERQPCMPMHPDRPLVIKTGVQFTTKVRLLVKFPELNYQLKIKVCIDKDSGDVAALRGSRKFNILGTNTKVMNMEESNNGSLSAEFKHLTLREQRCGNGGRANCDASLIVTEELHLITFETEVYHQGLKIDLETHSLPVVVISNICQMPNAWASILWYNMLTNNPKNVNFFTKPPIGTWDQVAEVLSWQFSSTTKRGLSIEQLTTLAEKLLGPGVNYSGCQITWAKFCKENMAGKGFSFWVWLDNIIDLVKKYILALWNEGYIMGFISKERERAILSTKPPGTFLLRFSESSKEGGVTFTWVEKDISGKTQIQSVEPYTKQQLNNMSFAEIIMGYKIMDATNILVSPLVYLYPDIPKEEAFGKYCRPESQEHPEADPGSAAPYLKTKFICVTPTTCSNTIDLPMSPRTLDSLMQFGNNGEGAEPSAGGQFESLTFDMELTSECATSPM
Chain of Cellular tumor antigen p53 (Homo sapiens) (P04637 whole entry, looked up): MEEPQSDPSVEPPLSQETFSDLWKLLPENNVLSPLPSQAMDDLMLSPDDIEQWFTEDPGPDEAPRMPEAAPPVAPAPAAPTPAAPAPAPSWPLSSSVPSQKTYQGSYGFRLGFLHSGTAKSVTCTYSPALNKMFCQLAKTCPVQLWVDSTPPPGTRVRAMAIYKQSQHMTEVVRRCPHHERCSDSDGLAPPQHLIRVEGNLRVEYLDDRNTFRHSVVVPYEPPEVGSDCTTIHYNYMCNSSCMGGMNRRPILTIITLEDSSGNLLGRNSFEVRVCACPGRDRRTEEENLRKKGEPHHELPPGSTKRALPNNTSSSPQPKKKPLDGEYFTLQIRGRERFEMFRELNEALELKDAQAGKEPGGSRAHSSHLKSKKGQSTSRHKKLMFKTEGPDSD
Chain of Nuclear factor erythroid 2-related factor 2 (Homo sapiens) (Q16236 whole entry, looked up): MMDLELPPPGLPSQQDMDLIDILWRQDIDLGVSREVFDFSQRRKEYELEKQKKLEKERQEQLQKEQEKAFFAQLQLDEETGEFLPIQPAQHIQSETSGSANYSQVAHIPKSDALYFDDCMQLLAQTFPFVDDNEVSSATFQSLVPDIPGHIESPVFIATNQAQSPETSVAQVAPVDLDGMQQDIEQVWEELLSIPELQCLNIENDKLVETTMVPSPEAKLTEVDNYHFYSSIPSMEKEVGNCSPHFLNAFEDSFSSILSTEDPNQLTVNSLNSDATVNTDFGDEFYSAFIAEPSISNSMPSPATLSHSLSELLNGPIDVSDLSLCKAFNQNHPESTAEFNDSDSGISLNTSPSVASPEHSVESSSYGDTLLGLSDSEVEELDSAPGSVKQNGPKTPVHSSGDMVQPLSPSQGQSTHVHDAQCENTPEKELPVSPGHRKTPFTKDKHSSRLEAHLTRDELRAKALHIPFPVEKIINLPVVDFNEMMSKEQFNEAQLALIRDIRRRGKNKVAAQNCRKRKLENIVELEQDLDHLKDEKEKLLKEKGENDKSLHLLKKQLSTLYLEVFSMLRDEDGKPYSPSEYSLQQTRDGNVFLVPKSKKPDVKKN

CCOC(=O)c1ccccc1C(=O)OCC
not listed: [19]
inactive: all other assays above

c1nc[nH]n1
active: [4] 106 nM | [10] 0.0948 µM | [11] 12.4 µM
inactive: all other assays above

CCCN(CCC)c1c([N+](=O)[O-])cc(C(C)C)cc1[N+](=O)[O-]
active: [2] 77.4 µM | [3] 20.9 µM | TIMP1, TIMP1 (gene 7076) 110 nM | [12] 0.0432 µM | [14] 0.322 µM | [15] 1.85 µM | [16] 1.17 µM
inactive: all other assays above

CCNc1nc(Cl)nc(NC(C)(C)C)n1
active: [15] 6.03 µM
not listed: [14]
inactive: all other assays above

c1ccc(OP(Oc2ccccc2)Oc2ccccc2)cc1
inactive: all assays above

[N-]=[N+]=[N-]
active: [3] 71.7 µM | [6] 50 µM | [10] 94.4 µM | [12] 72.6 µM | [13] 50 µM | [14] 81.9 µM | [15] 80.7 µM
not listed: [19]
inactive: all other assays above

CN(C)C(=O)Cl
not listed: [14]
inactive: all other assays above

CCCCN(CCCC)N=O
inactive: all assays above

CCN(CC)c1ccccc1
inactive: all assays above

CCOc1ccc(C(C)(C)COCc2cccc(Oc3ccccc3)c2)cc1
active: [15] 10.2 µM
not listed: [16]
inactive: all other assays above

O=P1(N(CCCl)CCCl)NCCCO1 (centres undefined)
not listed: [19]
inactive: all other assays above
